PubChem BioAssay AID1159580 (chemical genetic matrix, 2015)
The campaign covered roughly 5,500 compounds. About 2,000 (36%) were called active. Roughly 18% stayed inconclusive and do not appear here. Rule as the data show it: active = normalized growth mostly below about 0.91 (no sharp cut-off); inconclusive = no clear call, values can overlap the other calls; inactive = mostly above about 0.92. This is one part of the list.

Assay: chemical genetic growth profiling, strain panel (AID 1159580);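 also: tested at 20 µM; growth read once vehicle control cultures reached saturation at 30 °C; 1 = growth at the plate median or of vehicle wells; lower values mean less growth of the strain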
Details: growth OD

Measured: normalized growth

O=C(O)c1cc(=O)c2cccc(O)c2[nH]1
inactive: S. cerevisiae deletion strains, locus YJR075W, strain HOC1, active compounds read low 0.974 | S. cerevisiae deletion strains, locus YKL009W, strain mrt4, active compounds read low 0.965 | S. cerevisiae deletion strains, locus YKL068W, active compounds read low 0.976 | S. cerevisiae deletion strains, locus YKL085W, strain MDH1 (second series), active compounds read low 0.964 | S. cerevisiae deletion strains, locus YKL085W, strain MDH1, active compounds read low 0.964 | S. cerevisiae deletion strains, locus YKL160W, strain elf1, active compounds read low 1.05 | S. cerevisiae deletion strains, locus YKL190W, strain CNB1, active compounds read low 0.982 | S. cerevisiae deletion strains, locus YKR001C, strain vps1, active compounds read low 1 | S. cerevisiae deletion strains, locus YKR026C, strain gcn3, active compounds read low 1.01 | S. cerevisiae deletion strains, locus YKR091W, strain srl3, active compounds read low 1.01 | S. cerevisiae deletion strains, locus YLL001W, strain dnm1, active compounds read low 1.02 | S. cerevisiae deletion strains, locus YLL026W, active compounds read low 1.02 | S. cerevisiae deletion strains, locus YLL041C, strain sdh2, active compounds read low 1 | S. cerevisiae deletion strains, locus YLR027C, strain aat2, active compounds read low 0.996 | S. cerevisiae deletion strains, locus YLR039C, strain RIC1, active compounds read low 0.968 | S. cerevisiae deletion strains, locus YLR058C, strain SHM2, active compounds read low 0.987 | S. cerevisiae deletion strains, locus YLR102C, strain apc9, active compounds read low 0.979 | S. cerevisiae deletion strains, locus YLR113W, strain HOG1, active compounds read low 0.99 | S. cerevisiae deletion strains, locus YLR221C, strain rsa3, active compounds read low 0.995 | S. cerevisiae deletion strains, locus YLR258W, strain gsy2, active compounds read low 1.03 | S. cerevisiae deletion strains, locus YLR262C, strain YPT6 (second series), active compounds read low 1.01 | S. cerevisiae deletion strains, locus YLR262C, strain YPT6, active compounds read low 0.971 | S. cerevisiae deletion strains, locus YLR268W, strain sec22, active compounds read low 0.916 | S. cerevisiae deletion strains, locus YLR320W, strain mms22, active compounds read low 1.01 | S. cerevisiae deletion strains, locus YLR330W, strain CHS5, active compounds read low 0.991 | S. cerevisiae deletion strains, locus YLR342W, strain FKS1 (second series), active compounds read low 1.08 | S. cerevisiae deletion strains, locus YLR342W, strain FKS1, active compounds read low 1.02 | S. cerevisiae deletion strains, locus YLR357W, strain rsc2, active compounds read low 1.05 | S. cerevisiae deletion strains, locus YLR370C, strain arc18, active compounds read low 1.04 | S. cerevisiae deletion strains, locus YLR371W, strain rom2, active compounds read low 0.98 | S. cerevisiae deletion strains, locus YLR384C, strain iki3, active compounds read low 1.02 | S. cerevisiae deletion strains, locus YLR418C, strain cdc73, active compounds read low 1.03 | S. cerevisiae deletion strains, locus YML016C, strain PPZ1, active compounds read low 1 | S. cerevisiae deletion strains, locus YML032C, strain rad52, active compounds read low 0.961 | S. cerevisiae deletion strains, locus YML120C, strain ndi1, active compounds read low 1.01 | S. cerevisiae deletion strains, locus YML124C, strain tub3, active compounds read low 0.977 | S. cerevisiae deletion strains, locus YMR058W, strain fet3, active compounds read low 1.02 | S. cerevisiae deletion strains, locus YMR078C, strain ctf18, active compounds read low 0.991 | S. cerevisiae deletion strains, locus YMR125W, strain sto1, active compounds read low 1.02 | S. cerevisiae deletion strains, locus YMR129W, active compounds read low 1.02 | S. cerevisiae deletion strains, locus YMR205C, strain PFK2, active compounds read low 1.02 | S. cerevisiae deletion strains, locus YMR223W, strain ubp8, active compounds read low 1.03 | S. cerevisiae deletion strains, locus YMR231W, strain pep5, active compounds read low 1.01 | S. cerevisiae deletion strains, locus YMR263W, strain SAP30, active compounds read low 0.975 | S. cerevisiae deletion strains, locus YMR307W, strain GAS1, active compounds read low 1.09 | S. cerevisiae deletion strains, locus YNL067W, strain RPL9B, active compounds read low 0.967 | S. cerevisiae deletion strains, locus YNL071W, strain lat1, active compounds read low 1.02 | S. cerevisiae deletion strains, locus YNL128W, strain TEP1, active compounds read low 0.983 | S. cerevisiae deletion strains, locus YNL153C, strain GIM3, active compounds read low 0.97 | S. cerevisiae deletion strains, locus YNL183C, strain NPR1, active compounds read low 0.917 | S. cerevisiae deletion strains, locus YNL209W, strain ssb2, active compounds read low 0.999 | S. cerevisiae deletion strains, locus YNL233W, strain BNI4, active compounds read low 0.97 | S. cerevisiae deletion strains, locus YNL248C, strain rpa49, active compounds read low 1.03 | S. cerevisiae deletion strains, locus YNL250W, strain rad50, active compounds read low 0.967 | S. cerevisiae deletion strains, locus YNL271C, strain bni1, active compounds read low 0.976 | S. cerevisiae deletion strains, locus YNL298W, strain CLA4, active compounds read low 0.987 | S. cerevisiae deletion strains, locus YNL307C, strain MCK1, active compounds read low 0.981 | S. cerevisiae deletion strains, locus YNL322C, strain KRE1 (second series), active compounds read low 1.03 | S. cerevisiae deletion strains, locus YNL322C, strain KRE1, active compounds read low 0.984 | S. cerevisiae deletion strains, locus YNR049C, strain mso1, active compounds read low 1.02 | S. cerevisiae deletion strains, locus YNR052C, strain pop2, active compounds read low 1 | S. cerevisiae deletion strains, locus YOL006C, strain TOP1, active compounds read low 1.02 | S. cerevisiae deletion strains, locus YOL012C, strain htz1 0.728 | S. cerevisiae deletion strains, locus YOL147C, strain pex11, active compounds read low 0.985 | S. cerevisiae deletion strains, locus YOR001W, strain rrp6, active compounds read low 0.956 | S. cerevisiae deletion strains, locus YOR061W, strain CKA2, active compounds read low 0.992 | S. cerevisiae deletion strains, locus YOR069W, strain VPS5, active compounds read low 0.991 | S. cerevisiae deletion strains, locus YOR070C, strain gyp1, active compounds read low 1.02 | S. cerevisiae deletion strains, locus YOR080W, strain dia2, active compounds read low 1.01 | S. cerevisiae deletion strains, locus YOR083W, strain WHI5, active compounds read low 1.05 | S. cerevisiae deletion strains, locus YOR106W, strain vam3, active compounds read low 1.03 | S. cerevisiae deletion strains, locus YOR136W, strain idh2, active compounds read low 0.99 | S. cerevisiae deletion strains, locus YOR144C, strain elg1, active compounds read low 0.99 | S. cerevisiae deletion strains, locus YOR184W, strain ser1, active compounds read low 0.972 | S. cerevisiae deletion strains, locus YOR231W, strain MKK1, active compounds read low 0.982 | S. cerevisiae deletion strains, locus YOR265W, strain rbl2, active compounds read low 1.01 | S. cerevisiae deletion strains, locus YOR270C, strain vph1, active compounds read low 0.995 | S. cerevisiae deletion strains, locus YOR290C, strain snf2, active compounds read low 1.06 | S. cerevisiae deletion strains, locus YOR316C, strain cot1, active compounds read low 0.966 | S. cerevisiae deletion strains, locus YPL051W, strain arl3, active compounds read low 1.04 | S. cerevisiae deletion strains, locus YPL055C, strain LGE1, active compounds read low 0.951 | S. cerevisiae deletion strains, locus YPL078C, strain atp4, active compounds read low 1.04 | S. cerevisiae deletion strains, locus YPL106C, strain sse1, active compounds read low 1.03 | S. cerevisiae deletion strains, locus YPL240C, strain hsp82, active compounds read low 1.01 | S. cerevisiae deletion strains, locus YPL241C, strain CIN2, active compounds read low 0.982 | S. cerevisiae deletion strains, locus YPL256C, strain CLN2, active compounds read low 0.965 | S. cerevisiae deletion strains, locus YPR119W, strain clb2, active compounds read low 0.987 | S. cerevisiae deletion strains, locus YPR141C, strain kar3, active compounds read low 0.97 | S. cerevisiae deletion strains, locus YPR163C, strain tif3, active compounds read low 0.989 | S. cerevisiae deletion strains, locus YPR167C, strain met16, active compounds read low 0.973 | S. cerevisiae deletion strains, strain wtn01, active compounds read low 0.995 | S. cerevisiae strains, strain wild type, active compounds read low 1
